# Laboratory results taken from PubChem BioAssay AID1053124 (Broad Institute, 2014).
# Entries with a potency or affinity are not part of this list. A number with no mark means an inactive call.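 Rule for the calls: active = cell killing whose fitted half-effect concentration is at most twice the top valid dose tested; inconclusive = flat curve with 30 to 70% killing, or a poor fit; inactive = effect in the rising direction, plus the rest.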
# Assay: viability loss in A549 lung cells – cell-based, ATP luminescence, cherry-pick, set 2, cytotoxicity control, dose response (AID 1053124);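 note: 0% = neutral control wells and -100% = mitoxantrone 10 µM positive control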
# Conditions: ATP luminescence (CellTiter-Glo), 72 h; series mostly up to 26 µM; activity change, negative = cytotoxicity: at the top concentration
row,Structure (SMILES),"activity change, negative = cytotoxicity [%]"
1,Nc1ccc(C#Cc2ccc3c(=O)c4ccccc4oc3c2)cc1,-9.82
2,CCOc1ccc2nc(NCCCNC(=O)c3cc(OC)c(OC)c(OC)c3)c(C#N)cc2c1,-8.1
3,COc1ccc(CCNC(=O)c2cc(S(=O)(=O)N3CCCCC3)c[nH]2)cc1OC,-1.35
4,O=C(/C=C/c1ccccc1)C1=C(O)C(=O)N(CCO)C1c1ccc2c(c1)OCO2 (centres undefined),-9.53
5,CCCN1CCN(C(=O)c2ccc(CS(=O)c3ccc(Br)cc3)o2)CC1 (centres undefined),-6.12
6,CSC1=NSC2=NC(=O)/C(=C/c3coc4ccc(O)cc4c3=O)C(=N)N12,-7.15
7,CCN(CC)CCNC(=O)c1sc2nc(-c3ccccc3)cn2c1C,-4.09
8,C[C@H](NC(=O)c1nc[nH]c1C(=O)N[C@@H](Cc1ccccc1)C(=O)OC(C)(C)C)C(=O)OCc1ccccc1,-5.37
9,O=C(c1ccc(F)cc1)C1CCN(C(=O)Nc2ccccc2Cl)CC1,2.67
10,CCOc1ccc2nc(NCCCNS(=O)(=O)c3ccc(C)cc3)c(C#N)cc2c1,-3.55
11,CCOc1ccc2nc(NCCNC(=O)CC)c(C#N)cc2c1,-8.92
12,CCOC(=O)c1cc2c(=O)n3ccccc3nc2n(C(C)C)c1=NC(=O)c1ccco1,-10.1
13,S=c1[nH]c2ccc(Cc3ccc4[nH]c(=S)[nH]c4c3)cc2[nH]1,-13.4
14,CCN(CC)c1ccc2cc(C(N)=O)c(=O)oc2c1,0.837
15,Cc1cccn2c(=O)c3cc(C(=O)NCC4CCCO4)c(=N)n(CC4CCCO4)c3nc12 (centres undefined),3.13
16,Cc1ccc(O)c(NC(=S)NC(=O)COc2ccc(Br)cc2)c1,-1.55
17,CSc1ccc(Cl)c(C(=O)N2CCOc3ccccc32)c1,-2.35
18,[O-]/[N+](=C/c1ccccc1)c1ccccc1,1.21
19,N#C/C(=C\c1ccc(N2CCOCC2)o1)C(=O)NCCc1ccccc1,-8.25
20,Cc1c(C=O)c2ccccn2c1C(=O)c1cccs1,3.67

row,Structure (SMILES),"activity change, negative = cytotoxicity [%]"
1,CCn1c(=NC(=O)CSC(C)=O)sc2cc(OC)ccc21,-8.33
2,O=c1oc2cc(O)ccc2cc1S(=O)(=O)c1ccccc1,-15
3,CC(=O)c1cc2c(ccc3ccccc32)oc1=O,-2.08
4,CN1CCN(c2nc3ccccn3c(=O)c2/C=C(\C#N)S(=O)(=O)c2ccccc2)CC1,2.15
5,Nn1c(SCC(=O)N2CCCC2)nnc1-c1cccs1,2.35
6,O=C(NS(=O)(=O)c1ccc(Cl)s1)c1ccccc1,-7.08
7,N=c1c(C(=O)NCC2CCCO2)cc2c(=O)n3ccccc3nc2n1Cc1ccc(Cl)cc1 (centres undefined),-16.8
8,Cc1ccc2[nH]c3ccccc3c(=O)c2c1,-6.97
9,Cc1cccn2c(=O)c(/C=C(\C#N)C(=O)NC3CCS(=O)(=O)C3)c(N3CCC(C(N)=O)CC3)nc12 (centres undefined),-3.85
10,O=C(O)c1cccc(NC(=O)c2cn(-c3ccccc3)nc2-c2cccc(Br)c2)c1,-14.8
11,CCOC(=O)C1CCCN(CCCc2ccccc2)C1 (centres undefined),-3.61
12,COc1ccc(CCNC(=O)CSc2cn(Cc3cccc(C)c3)c3ccccc23)cc1OC,-20.8
13,Cc1c(C(=O)NCc2ccc(Cl)c(Cl)c2)sc(=O)n1Cc1cccc(F)c1,-10.2
14,CCc1ccccc1S(=O)(=O)Cc1ccc(C(=O)N2CCN(c3ccccc3OC)CC2)o1,-6.17
15,Cc1ccc2nc3c(cc(C(=O)NCc4ccccc4)c(=N)n3CCCn3ccnc3)c(=O)n2c1,-10.2
16,O=C(c1cccc(Cl)c1)N1CCC(=O)N(C(COCc2ccccc2)Cc2ccccc2)CC1 (centres undefined),-0.569
17,O=C(O)c1ccc(-c2ccc(/C=C3\NC(=O)N(Cc4ccc(Cl)cc4)C3=O)o2)cc1,-1.62
18,CCOC(=O)c1cc(-c2ccccc2)sc1NC(=O)CSc1nnc(N)s1,-6.09
19,O=C(NNc1cc(N2CCCC2)nc(N2CCCC2)n1)c1ccc([N+](=O)[O-])cc1,-12.8
